Source: PubChem BioAssay (NCI)
Compounds without any hit were thinned out: in the full panel of roughly 83,000, 20% have a hit.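 Treatment: one concentration, 48 hours, 96-well format. Scoring: percent growth, with anything below 10 considered active.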 Activity calls are given as the source filed them.

Assays:
Assay in all cases: NCI-60 one-dose screen, 48 h (100 = growth as untreated, 0 = no growth, -100 = all killed)
Details in all cases: 10 µM unless noted
SK-MEL-2 melanoma = system: SK-MEL-2 melanoma
EKVX NSCLC = system: EKVX NSCLC
SN12C renal = system: SN12C renal
UO-31 renal = system: UO-31 renal
TK-10 renal = system: TK-10 renal
ACHN renal = system: ACHN renal
CAKI-1 renal = system: CAKI-1 renal
A498 renal = system: A498 renal
CCRF-CEM leukemia = system: CCRF-CEM leukemia

Measured: growth

COC(=O)[C@]12CC[C@@H](C)[C@H](C)[C@@H]1C1=CC[C@@H]3[C@@]4(C)C(C=O)=C[C@@](C)(COS(C)(=O)=O)C4[C@H](O)C[C@@]3(C)[C@]1(C)CC2 (stereo partly drawn)
active: SK-MEL-2 melanoma -60.7% | EKVX NSCLC -22.4% | SN12C renal -40.8% | UO-31 renal -96.6% | TK-10 renal -73.5% | ACHN renal -93.2% | CAKI-1 renal -15.6% | A498 renal -38.5% | CCRF-CEM leukemia -33.8%

O=C(Nc1ccccc1Cl)Oc1ccc(-c2ccccc2)cc1
inactive: SK-MEL-2 melanoma 120% | EKVX NSCLC 98% | SN12C renal 98.9% | UO-31 renal 84.5% | TK-10 renal 118% | ACHN renal 101% | CAKI-1 renal 81.8% | A498 renal 167% | CCRF-CEM leukemia 120%

O=C(NCCNc1cc(-c2cn(-c3ccccc3)nc2-c2cccc(O)c2)ccn1)Nc1ccccc1
inactive: SK-MEL-2 melanoma 86.4% | EKVX NSCLC 71.4% | SN12C renal 77.4% | UO-31 renal 58.6% | TK-10 renal 124% | ACHN renal 88.5% | CAKI-1 renal 80.1% | A498 renal 80.8% | CCRF-CEM leukemia 79.3%

O=C(O)C1CCC(=O)N1C(=O)OCc1ccccc1 (stereo not drawn)
inactive: SK-MEL-2 melanoma 103% | EKVX NSCLC 97.8% | SN12C renal 90.1% | UO-31 renal 88.7% | TK-10 renal 88.7% | ACHN renal 96.3% | CAKI-1 renal 83.4% | A498 renal 123% | CCRF-CEM leukemia 102%

Clc1cccc(Cl)c1/C=C/c1cc(/C=C/c2c(Cl)cccc2Cl)[nH]n1
inactive: SK-MEL-2 melanoma 32.4% | EKVX NSCLC 42% | SN12C renal 40.4% | UO-31 renal 51% | TK-10 renal 52.2% | ACHN renal 48.9% | CAKI-1 renal 30.1% | A498 renal 19%

Cc1c(O)cc(-c2cnc(N/N=C\c3ccc(Cl)cc3)s2)c(O)c1C
inactive: SK-MEL-2 melanoma 101% | EKVX NSCLC 64.3% | SN12C renal 87.5% | UO-31 renal 75.5% | TK-10 renal 120% | ACHN renal 100% | CAKI-1 renal 92% | A498 renal 103%

FC(F)(F)c1cc(Nc2ccc3cc(OCCCN4CCOCC4)ccc3n2)ccc1Cl
active: CCRF-CEM leukemia 3.89%
inactive: SK-MEL-2 melanoma 46% | EKVX NSCLC 62.2% | SN12C renal 49.4% | UO-31 renal 27.6% | TK-10 renal 43.3% | ACHN renal 29.5% | CAKI-1 renal 86.1% | A498 renal 36.4%

CCCCCS(=O)(=O)Nc1ccc(C(=O)O)cc1
inactive: SK-MEL-2 melanoma 93% | EKVX NSCLC 100% | SN12C renal 101% | UO-31 renal 97.9% | TK-10 renal 92.1% | ACHN renal 104% | CAKI-1 renal 102% | A498 renal 104%

O=[N+]([O-])c1ccc(OCCO)cc1
inactive: SK-MEL-2 melanoma 105% | EKVX NSCLC 92.8% | SN12C renal 101% | UO-31 renal 86.2% | TK-10 renal 117% | ACHN renal 104% | CAKI-1 renal 93.1% | A498 renal 90.6% | CCRF-CEM leukemia 96.2%

COc1cccc(-c2nn(-c3ccccc3)cc2-c2ccnc(NCCNC(=O)Nc3cccc(C(F)(F)F)c3)c2)c1
inactive: EKVX NSCLC 45.1% | SN12C renal 28.4% | TK-10 renal 57.7% | ACHN renal 35.1% | CAKI-1 renal 25.7% | A498 renal 39.7% | CCRF-CEM leukemia 28.7%
active: SK-MEL-2 melanoma -25.2% | UO-31 renal -21.9%

COC1=CC(=O)C[C@@H](C)[C@]12Oc1c(Cl)c(OC)cc(OC)c1C2=O
inactive: SK-MEL-2 melanoma 82.7% | EKVX NSCLC 106% | SN12C renal 96.5% | UO-31 renal 82.7% | TK-10 renal 96.3% | ACHN renal 99.9% | CAKI-1 renal 82.1% | A498 renal 114% | CCRF-CEM leukemia 93.9%

O=c1ssc(Cl)c1-c1ccccc1
inactive: SK-MEL-2 melanoma 155% | EKVX NSCLC 94.9% | SN12C renal 93.9% | UO-31 renal 74.6% | TK-10 renal 126% | ACHN renal 104% | CAKI-1 renal 90.5% | A498 renal 108% | CCRF-CEM leukemia 98.1%

CC(=O)OC[C@H]1OC(Sc2sc(C(=O)c3ccc(Br)cc3)c(N)c2-c2nc3ccccc3s2)[C@H](OC(C)=O)[C@@H](OC(C)=O)[C@@H]1OC(C)=O (stereo partly drawn)
inactive: SK-MEL-2 melanoma 107% | EKVX NSCLC 72.7% | SN12C renal 33% | UO-31 renal 64.6% | TK-10 renal 111% | ACHN renal 54.9% | CAKI-1 renal 63.8% | A498 renal 87.8% | CCRF-CEM leukemia 44.1%

COc1ccc(-c2ccc3c(c2)sc2nc(-c4ccc(F)cc4)cn23)cc1
inactive: SK-MEL-2 melanoma 73.4% | EKVX NSCLC 82.6% | SN12C renal 87.9% | UO-31 renal 81% | TK-10 renal 75.6% | ACHN renal 92.9% | CAKI-1 renal 100% | A498 renal 76.8% | CCRF-CEM leukemia 98.8%

COc1cccc(-c2nn(-c3ccccc3)cc2-c2ccnc(NCCCNC(=O)c3ccccc3)c2)c1
inactive: SK-MEL-2 melanoma 63.6% | EKVX NSCLC 55.8% | SN12C renal 67.2% | UO-31 renal 39.3% | TK-10 renal 60.7% | ACHN renal 69% | CAKI-1 renal 67.3% | A498 renal 59.4% | CCRF-CEM leukemia 27.7%

Cc1nn(-c2ccccc2)c2nc3c(c(-c4ccc(Cl)cc4)c12)CNC1(CCSCC1)N3
inactive: SK-MEL-2 melanoma 134% | EKVX NSCLC 94% | SN12C renal 108% | UO-31 renal 94.9% | TK-10 renal 107% | ACHN renal 103% | CAKI-1 renal 95.4% | A498 renal 89.1% | CCRF-CEM leukemia 118%

CCCCn1c(=O)c2c(nc(NCCc3ccc(O)c(O)c3)n2CCC)n(CCCC)c1=O
inactive: SK-MEL-2 melanoma 72.7% | EKVX NSCLC 79.5% | SN12C renal 86.6% | UO-31 renal 56.7% | TK-10 renal 85.8% | ACHN renal 81% | CAKI-1 renal 100% | A498 renal 86.9% | CCRF-CEM leukemia 36.6%

COC(=O)[C@]12CC[C@@H](C)[C@H](C)[C@@H]1C1=CC[C@@H]3[C@@]4(C)C(C=O)=C[C@@](C)(COC(=O)c5ccco5)[C@@H]4C(=O)C[C@@]3(C)[C@]1(C)CC2
inactive: EKVX NSCLC 38.3% | SN12C renal 42% | UO-31 renal 29.7% | TK-10 renal 29.7% | ACHN renal 13.4% | CAKI-1 renal 38.8% | A498 renal 65.5%
active: SK-MEL-2 melanoma -31.8% | CCRF-CEM leukemia 5.47%

Cc1cc(NCCCCNc2ccnc3cc(Cl)ccc23)nc(Nc2ccc(C(=O)N3CCCC3)cc2)n1
inactive: SK-MEL-2 melanoma 91.2% | EKVX NSCLC 79% | SN12C renal 70.4% | UO-31 renal 75.4% | TK-10 renal 115% | ACHN renal 60.7% | CAKI-1 renal 97.1% | A498 renal 62.6%
active: CCRF-CEM leukemia 2.01%

COC(=O)[C@]12CC[C@@H](C)[C@H](C)[C@@H]1C1=CC[C@@H]3[C@@]4(C)C(C=O)=C[C@@](C)(CO)[C@@H]4[C@H](O)C[C@@]3(C)[C@]1(C)CC2
active: SK-MEL-2 melanoma -31.7% | EKVX NSCLC 7.75% | SN12C renal 1.62% | UO-31 renal -31.5% | TK-10 renal -18.8% | ACHN renal -81.6% | CAKI-1 renal -28.7% | A498 renal -5.03% | CCRF-CEM leukemia 1.38%

O=[N+]([O-])c1ccc(Sc2cccc[n+]2[O-])c2nonc12
inactive: SK-MEL-2 melanoma 92.9% | EKVX NSCLC 98.2% | SN12C renal 93.6% | UO-31 renal 49.1% | TK-10 renal 133% | ACHN renal 95.4% | CAKI-1 renal 102% | A498 renal 113%
active: CCRF-CEM leukemia -18.8%

O=C(NCCCNc1cc(-c2cn(-c3ccccc3)nc2-c2cccc(O)c2)ccn1)c1cccc(O)c1
inactive: SK-MEL-2 melanoma 83.5% | EKVX NSCLC 71.4% | SN12C renal 76.6% | UO-31 renal 85.8% | TK-10 renal 115% | ACHN renal 89.4% | CAKI-1 renal 98.4% | A498 renal 102% | CCRF-CEM leukemia 40.5%

CC(=O)n1c(-c2ccc(Cl)cc2)nc2c(c1=O)C(c1ccc(Cl)cc1)c1sc3c(Cl)cccc3c1O2 (stereo not drawn)
inactive: EKVX NSCLC 32.9% | UO-31 renal 15.6% | ACHN renal 23.4%
active: SK-MEL-2 melanoma 7.32% | SN12C renal -0.0627% | TK-10 renal -7.43% | CAKI-1 renal 7.82% | A498 renal 3.79% | CCRF-CEM leukemia -4.47%

Oc1ccc(CN2CCC(N3CCOCC3)CC2)c2cccnc12
active: SK-MEL-2 melanoma -6.57%
inactive: EKVX NSCLC 59.4% | SN12C renal 11.8% | UO-31 renal 14.5% | TK-10 renal 30.6% | ACHN renal 12.8% | CAKI-1 renal 43.2% | A498 renal 71.1% | CCRF-CEM leukemia 22.4%

CCN1CCN(c2nc(C)cc(NCc3cc(Nc4ccnc5cc(Cl)ccc45)ccc3F)n2)CC1
active: SK-MEL-2 melanoma -49.7% | CCRF-CEM leukemia -19.4%
inactive: EKVX NSCLC 49.4% | SN12C renal 44% | UO-31 renal 17.1% | TK-10 renal 28.9% | ACHN renal 16.9% | CAKI-1 renal 68.8% | A498 renal 15.6%

Fc1ccc(CNc2c3ccccc3nc3ccccc23)cc1F
active: A498 renal 9.78%
inactive: SK-MEL-2 melanoma 89.4% | EKVX NSCLC 35.4% | SN12C renal 29.7% | UO-31 renal 15.6% | TK-10 renal 51.1% | ACHN renal 19.3% | CAKI-1 renal 25.3% | CCRF-CEM leukemia 41.5%

O=C(NCCCNc1cc(-c2cn(-c3ccccc3)nc2-c2cccc(O)c2)ccn1)c1ccc(F)cc1
active: SK-MEL-2 melanoma -8.95%
inactive: EKVX NSCLC 48.2% | SN12C renal 55% | UO-31 renal 27.1% | TK-10 renal 60.4% | ACHN renal 51.7% | CAKI-1 renal 12.4% | A498 renal 29% | CCRF-CEM leukemia 22.3%

COc1cc(N=Nc2ccc(N)cc2)c(OC)cc1N=Nc1ccccc1.[Cl][Zn][Cl]
inactive: SK-MEL-2 melanoma 112% | EKVX NSCLC 103% | SN12C renal 102% | UO-31 renal 53.1% | TK-10 renal 140% | ACHN renal 91.1% | CAKI-1 renal 75.1% | A498 renal 116% | CCRF-CEM leukemia 106%

Cc1ccc(C(=O)CSc2nc(-c3ccc(Br)cc3)c(C#N)c(=O)[nH]2)cc1
inactive: SK-MEL-2 melanoma 106% | EKVX NSCLC 106% | SN12C renal 99.5% | UO-31 renal 88.5% | TK-10 renal 103% | ACHN renal 110% | CAKI-1 renal 87.2% | A498 renal 65.1% | CCRF-CEM leukemia 105%
